Entries with a potency or affinity are not part of this list.
Tests used:
[1] = system: Staphylococcus aureus; settings: Concentration 20 uM; ASSAY_TEST Inhibition of Bacterial Growth; detection method Absorption (OD600); MEDIA CAMHB; plate type 384well; NBS; CORNING #3640; time 18 hr
[2] = system: Escherichia coli; settings: Concentration 20 uM; ASSAY_TEST Inhibition of Bacterial Growth; detection method Absorption (OD600); MEDIA CAMHB; plate type 384well; NBS; CORNING #3640; time 18 hr

O=C(Nc1nnc(S)s1)c1cc(Br)ccc1Cl
Inhibition [1]: 0.16%
Inhibition [2]: 4.27%

CC(Oc1ccccc1)C(=O)Nc1nc(-c2ccccn2)cs1 (stereo unspecified)
Inhibition [1]: 40.18%
Inhibition [2]: -10.82%

O=C(CN1CCOCC1)Nc1ccc2ncnc(Nc3ccc(OCc4cccc(F)c4)c(Cl)c3)c2c1
Inhibition [1]: 14.97%
Inhibition [2]: 4.06%

COC(=O)c1cccc2oc(-c3cccc(OC)c3NC(=O)c3cc(-c4ccccc4)on3)nc12
Inhibition [1]: 11.44%
Inhibition [2]: 4.98%

CCCS(=O)(=O)N1CCC(CO)(Cc2ccccc2C(F)(F)F)CC1
Inhibition [1]: 8.25%
Inhibition [2]: -1.16%

CCCCc1ccc(C(=O)Nc2nccc3ccccc23)nc1
Inhibition [1]: 5.7%
Inhibition [2]: -0.87%

CNC(=O)c1cc(S(=O)(=O)N2CCN(c3ccccn3)CC2)cs1
Inhibition [1]: 7.99%
Inhibition [2]: -1.66%

COc1cccc(OC)c1C(=O)Nc1ccc(Cl)c(-c2nc3ccccc3s2)c1
Inhibition [1]: 3.55%
Inhibition [2]: -2.89%

FC(F)(F)c1cc(NCCc2ccccc2)nc(-c2ccccn2)n1
Inhibition [1]: -9.89%
Inhibition [2]: -6.09%

CNC1C(OC2C(OC3C(O)C(O)C(NC(=N)N)C(O)C3NC(=N)N)OC(C)C2(O)C=O)OC(CO)C(O)C1O.CNC1C(OC2C(OC3C(O)C(O)C(NC(=N)N)C(O)C3NC(=N)N)OC(C)C2(O)C=O)OC(CO)C(O)C1O.O=S(=O)(O)O.O=S(=O)(O)O.O=S(=O)(O)O (stereo unspecified)
Inhibition [1]: 2.48%
Inhibition [2]: 8.5%

O=C(OCc1ccccc1)N1CCC(c2cc(-c3ccncc3)c(-c3ccc(F)cc3)[nH]2)CC1
Inhibition [1]: 3.21%
Inhibition [2]: 4.05%

c1ccc(Oc2ccc(-c3cc(CN4CCOCC4)[nH]n3)cc2)cc1
Inhibition [1]: 15.12%
Inhibition [2]: 2.47%

COc1ccc(Oc2ccc([C@@H](C)N(C)c3ncc4c(N)nc(N)nc4n3)cc2)cc1
Inhibition [1]: 53.21%
Inhibition [2]: 13.92%

CCC(=O)Nc1ccccc1C(=O)Nc1ccccn1
Inhibition [1]: 18.51%
Inhibition [2]: 10.48%

CC(C)c1ncc(-c2ccncc2)c([C@H]2CC[C@H](CNC(=O)c3cccnc3)CC2)n1
Inhibition [1]: 19.09%
Inhibition [2]: 13.72%

Cl.O[C@@H](c1cc(C(F)(F)F)nc2c(C(F)(F)F)cccc12)[C@H]1CCCCN1
Inhibition [1]: 45.36%
Inhibition [2]: 15.86%

CCCc1ccc(S(=O)(=O)Nc2ccc(CN3CCN(CC4CC4)CC3)cc2)cc1
Inhibition [1]: 18.92%
Inhibition [2]: 6.87%

CC(=O)Nc1ccc(NC(=O)c2cc(-c3cc(Cl)ccc3O)n[nH]2)cc1
Inhibition [1]: 5.62%
Inhibition [2]: 10.03%

O=[N+]([O-])c1cn2c(n1)OC[C@@H](OCc1ccc(OC(F)(F)F)cc1)C2 [PRETOMANID]
Inhibition [1]: 14.36%
Inhibition [2]: 4.79%

Cc1cc(C)n(-c2ccc(NC(=O)C3CCN(Cc4cnc(C)s4)CC3)cc2)n1
Inhibition [1]: 16.08%
Inhibition [2]: 3.68%

c1ccc(-c2[nH]c3ccccc3c2C(c2ccccn2)N2CCCC2)cc1 (stereo unspecified)
Inhibition [1]: 7%
Inhibition [2]: 3.92%

CCOc1ccc(OCC(=O)Nc2cc(C)cc(C)c2)cc1
Inhibition [1]: 14.06%
Inhibition [2]: 3.81%

O=C(NC1CCCCC1)N1CCN(Cc2ccc3c(c2)OCO3)CC1
Inhibition [1]: 15.03%
Inhibition [2]: 4.44%

CN1CCC(c2cc(-c3ccncc3)c(-c3ccc(F)cc3)[nH]2)CC1
Inhibition [1]: -0.65%
Inhibition [2]: -2.15%

Cc1nn(C(=O)Nc2cccc(C(F)(F)F)c2)c(C)c1Sc1ncccn1
Inhibition [1]: 14.85%
Inhibition [2]: 7.79%

COc1ccc(C2=NN(C3CCCCCC3)C(=O)[C@@H]3CC=CC[C@H]23)cc1OCCCCOc1ccc(-c2nnn[nH]2)cc1
Inhibition [1]: 53.58%
Inhibition [2]: 1.88%

CC(C)=CCC/C(C)=C\CNCCNC1C2CC3CC(C2)CC1C3 (stereo unspecified)
Inhibition [1]: 37.58%
Inhibition [2]: 10.47%

Nc1ncnc2c1c(Cc1cccc3ccccc13)nn2CC1CCNCC1
Inhibition [1]: -11.63%
Inhibition [2]: -7.67%

COc1ccc(C2(C(=O)Nc3ccc(Br)cc3)CCCC2)cc1
Inhibition [1]: 18.94%
Inhibition [2]: 6.87%

O=C(Nc1cccc(Cl)c1)c1cnc(N2CCN(c3ccncc3)CC2)c(Cl)c1
Inhibition [1]: 19.29%
Inhibition [2]: 6.8%

CCS(=O)(=O)N(Cc1ccco1)Cc1cc2ccc(C)cc2nc1O
Inhibition [1]: 9.79%
Inhibition [2]: -2.16%

COc1ccc(-c2cncc3ccc(C(=O)NCCCn4ccnc4)nc23)cc1
Inhibition [1]: 13.71%
Inhibition [2]: 12.75%

COc1cc(NC(=O)Cc2nn(C)c(=O)c3ccccc23)ccc1Cl
Inhibition [1]: 23.8%
Inhibition [2]: 11.61%

COc1ccc(C2CC(c3cccs3)=NN2C(=O)c2ccco2)cc1OC (stereo unspecified)
Inhibition [1]: 19.66%
Inhibition [2]: 11.75%

Cc1cc(C)n2nc(C(=O)Nc3cc(C(F)(F)F)ccc3N3CCOCC3)nc2n1
Inhibition [1]: 13.59%
Inhibition [2]: 10.47%

NCC(=O)N1CCn2c(nc(-c3ccccc3)c2Nc2ccc3c(c2)OCO3)C1
Inhibition [1]: 11.35%
Inhibition [2]: -1.15%

CC(=O)O.CC(=O)O.Nc1ncnc2c1ncn2[C@@H]1O[C@H](COS(=O)(=O)NC(=O)c2ccccc2O)[C@@H](O)[C@H]1O
Inhibition [1]: 15.68%
Inhibition [2]: 5.07%

CCN(CC)CCCCCCNc1cc(OC)cc2c(C)ccnc12.Cc1ccc(S(=O)(=O)O)cc1
Inhibition [1]: 18.42%
Inhibition [2]: 7.48%

COc1ccc(Nc2ccccc2NC(=O)c2ccc(O)nc2)cc1
Inhibition [1]: 8.88%
Inhibition [2]: -4.3%

CC(C)(C)c1cc(C(=O)N2CCN(c3nccnc3C#N)CC2)n(Cc2ccccc2)n1
Inhibition [1]: 20.75%
Inhibition [2]: 10.32%

COc1ccc(CN2CCOc3ccc(C(C)(O)CN(C)C)cc3C2)cc1C (stereo unspecified)
Inhibition [1]: 19.53%
Inhibition [2]: 9.29%

O=C(Nc1ccccc1-c1nc2c(C(=O)O)cccc2o1)c1ccccc1
Inhibition [1]: 12.25%
Inhibition [2]: -2.2%

CC(=O)Nc1ccc(-c2noc(CC3CCCN(Cc4cccc(F)c4C)C3)n2)cc1 (stereo unspecified)
Inhibition [1]: 14.07%
Inhibition [2]: 3.97%

CCc1nc2ccc(Cl)cn2c1C(=O)NCc1ccc(N2CCC(c3ccc(OC(F)(F)F)cc3)CC2)cc1 [TELACEBEC]
Inhibition [1]: 17.2%
Inhibition [2]: 13.17%

Cl.NCCCC(N)(C(=O)O)C(F)F.O (stereo unspecified) [EFLORNITHINE HYDROCHLORIDE]
Inhibition [1]: 10.2%
Inhibition [2]: -2.06%

CS(=O)(=O)c1ccccc1C(=O)N(Cc1ccccc1)c1ccccc1
Inhibition [1]: 14.37%
Inhibition [2]: 5.13%

CC1=Nc2ccc(Cl)cc2C(c2ccccc2)N1CCNC(=O)CN(C)C (stereo unspecified)
Inhibition [1]: 20.65%
Inhibition [2]: 6.95%

CCCCOC(=O)Nc1cc2nc(C3CCCCC3)[nH]c2cc1N1CCCC1
Inhibition [1]: 9.54%
Inhibition [2]: -0.47%

COc1ccccc1OCCCCn1c(C2CC2)nc2ccccc21
Inhibition [1]: 12.87%
Inhibition [2]: 4.8%

FC(F)(F)c1nnc2ccc(Cl)nn12
Inhibition [1]: 14.72%
Inhibition [2]: 1.56%

Cc1ccc(NC(=O)c2cc(S(=O)(=O)NC(C)(C)C)ccc2C)nc1
Inhibition [1]: 21%
Inhibition [2]: 8.11%

COc1ccc2nc(C)cc(OCC(=O)NCc3ccccc3)c2c1
Inhibition [1]: 12.19%
Inhibition [2]: 7.22%

Cc1ccc(S(=O)(=O)Nc2ccc(CN3CCN(C(=O)c4cccc(C#N)c4)CC3)cc2)cc1
Inhibition [1]: 8.99%
Inhibition [2]: 3.52%

O=C(Nc1nc(-c2ccccn2)cs1)C1CC1c1ccccc1F (stereo unspecified)
Inhibition [1]: 16.77%
Inhibition [2]: 3.89%

COc1ccc2nc(C)cc(OCC(=O)Nc3ccccc3OC)c2c1
Inhibition [1]: 18.5%
Inhibition [2]: 13.22%

COCC(C)NC(=O)CSc1ncnc2sc(-c3ccccc3)cc12 (stereo unspecified)
Inhibition [1]: 19.45%
Inhibition [2]: 9.3%

Cc1ccc(NC(=O)CC2COc3ccccc3O2)cc1Cl (stereo unspecified)
Inhibition [1]: 15.28%
Inhibition [2]: 6.03%

c1cc(C2=NCCN2)cc(-c2cc(-c3ccc(C4=NCCN4)cc3)no2)c1
Inhibition [1]: 5.99%
Inhibition [2]: 8.18%

COC(=O)c1c(NC(=O)c2cc3ccccc3oc2=O)sc2c1CCN(Cc1ccccc1)C2
Inhibition [1]: 19.04%
Inhibition [2]: 12.69%

CN1CCN(c2nccc3[nH]c(-c4cccc(F)c4)cc23)CC1
Inhibition [1]: 12.79%
Inhibition [2]: 3.68%

O=C(C1CCN(c2cc(-n3cccc3)ncn2)CC1)N1CCc2ccccc2C1
Inhibition [1]: 7.19%
Inhibition [2]: 12.02%

COc1cc(C2=NCCN2)ccc1-n1cc(-c2cccc(C3=NCCN3)c2)nn1.O=CO.O=CO
Inhibition [1]: 1.49%
Inhibition [2]: 8.11%

Cc1cc2nc(NC(=O)C(C)(C)C)nc(Cl)c2n1Cc1ccc(Cl)cc1
Inhibition [1]: 7.77%
Inhibition [2]: 0.73%

Cl.NCC(c1cccs1)S(=O)(=O)c1ccccc1 (stereo unspecified)
Inhibition [1]: 11.05%
Inhibition [2]: -0.69%

COc1cc2ncnc(NC3CCN(Cc4ccccc4)CC3)c2cc1OC
Inhibition [1]: 7.78%
Inhibition [2]: -0.93%

Cc1cc(Cl)ccc1NC(=O)CCc1ccc(S(=O)(=O)NCC(C)C)cc1
Inhibition [1]: 6.84%
Inhibition [2]: 9.61%

CCOc1ccccc1NC(C)C(=O)Nc1cc(C(F)(F)F)ccc1N1CCOCC1 (stereo unspecified)
Inhibition [1]: 15.12%
Inhibition [2]: 7.27%

CCC(NC(=O)c1ccccc1NC(=O)c1ccc(C)cc1)C(=O)OC (stereo unspecified)
Inhibition [1]: 17.84%
Inhibition [2]: 3.87%

Cc1ccc(-c2cc(C(=O)Nc3cccnc3)c3cc(Br)ccc3n2)cc1
Inhibition [1]: 16.17%
Inhibition [2]: 9.4%

c1ccc(Oc2ccc(-c3cncc(-c4ccc5[nH]ccc5c4)n3)cc2)cc1
Inhibition [1]: 11.46%
Inhibition [2]: 11.21%

CCCn1c(CNc2ccccc2O)nc2ccccc21
Inhibition [1]: 17.07%
Inhibition [2]: 4.85%

CN1CCC(NCc2cccc(-c3ccc(S(=O)(=O)NCc4ccccc4)cc3)c2)CC1
Inhibition [1]: 14.84%
Inhibition [2]: 4.63%

FC(F)(F)c1cccc(-c2nc3c(NCc4ccncc4)nccc3[nH]2)c1
Inhibition [1]: 9.41%
Inhibition [2]: 5.83%
